High-throughput results deposited in PubChem by National Center for Advancing Translational Sciences (NCATS).
ALOX12 inhib – qHTS Assay for Inhibitors of 12-hLO (12-human lipoxygenase). Potency, µM (top dose mostly 57.1 µM), usual class: inhibitors. purified 12-hLO, xylenol orange hydroperoxide absorbance. 0.12% of 150,000 active. Polyunsaturated fatty acid lipoxygenase ALOX12 (Homo sapiens), P18054; further: nearly all actives have a fitted effect of over 55% in size
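Purified human 12hLO (150 nM final) was preincubated with compounds for 15 min at room temperature in 25 mM Hepes pH 7.0, 0.01% Triton X-100, then reacted with 40 uM arachidonic acid for 30 min. Hydroperoxide was detected with ferrous iron/xylenol orange.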
ALOX15B inhib – qHTS Assay for Inhibitors of 15-hLO-2 (15-human lipoxygenase 2) | 0.56% of 110,000 active | purified 15hLO-2, xylenol orange hydroperoxide absorbance | Potency, µM (titrated, usually from 57.1 µM), most hits filed as inhibitors; further: nearly all actives have a fitted effect of over 60% in size
Target sequence (O15296 whole entry, looked up): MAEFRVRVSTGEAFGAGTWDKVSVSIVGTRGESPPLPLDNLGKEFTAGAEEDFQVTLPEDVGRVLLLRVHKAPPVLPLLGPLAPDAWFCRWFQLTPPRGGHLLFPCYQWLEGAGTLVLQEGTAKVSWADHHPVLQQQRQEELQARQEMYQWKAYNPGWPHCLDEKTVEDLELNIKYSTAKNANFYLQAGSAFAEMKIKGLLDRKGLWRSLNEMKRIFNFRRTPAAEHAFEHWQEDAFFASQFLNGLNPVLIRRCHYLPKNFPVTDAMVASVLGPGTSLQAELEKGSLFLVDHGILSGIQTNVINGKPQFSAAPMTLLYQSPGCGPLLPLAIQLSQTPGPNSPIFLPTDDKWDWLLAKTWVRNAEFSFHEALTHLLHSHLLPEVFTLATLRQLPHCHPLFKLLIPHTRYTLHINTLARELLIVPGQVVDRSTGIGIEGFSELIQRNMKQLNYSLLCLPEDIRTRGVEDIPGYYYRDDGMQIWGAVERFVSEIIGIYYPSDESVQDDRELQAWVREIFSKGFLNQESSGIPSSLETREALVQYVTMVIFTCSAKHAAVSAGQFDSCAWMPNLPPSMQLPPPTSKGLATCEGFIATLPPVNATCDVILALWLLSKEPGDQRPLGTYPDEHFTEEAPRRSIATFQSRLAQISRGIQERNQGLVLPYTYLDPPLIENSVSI
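Read-out: hydroperoxide product oxidises ferrous iron, measured as xylenol orange complex via the 573-to-405 nm absorbance ratio after 30 min. Reaction: 50 nM enzyme, 15 min compound preincubation, 45 uM arachidonic acid, 90 min RT, Hepes pH 7.5 with Triton X-100.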
A number is an active result; - = inactive; ? = inconclusive; . = no result given; [ ] = dose if it differs, or a comment. The full list was thinned out, with hits kept by preference. The call rests on the fitted dose curve; in most records, active means well fitted curve in the direction sought with a large enough effect; inconclusive means small, poorly fitted or top-dose-only effect, or another doubt; inactive means no such curve, though single readings can be large; an effect the other way counts as inactive or inconclusive.

SMILES	ALOX12 inhib	ALOX15B inhib
O=C(O)[C@@H](O)[C@@H](O)[C@@H](O)[C@@H](O)c1nc2ccccc2s1	-[11.4 µM]	-[11.4 µM]
Cc1c(Cl)cccc1NC(=S)NCc1ccccc1Cl	10µM	.
C/C=C/C1=Cc2ccccc2C(CC(=O)OC)N1C(=O)OC (stereo not given)	-[11.4 µM]	.
NC(=O)[C@@H]1CCCNC1	-[11.4 µM]	-[11.4 µM]
CCc1ccc(C2CC(=O)N3CN(c4ccccc4)CSC3=C2C#N)cc1 (stereo not given)	?	7.9µM
CC(C)c1ccc(O)c(N)c1	?	5µM
Cc1[nH]n(-c2ccccc2)c(=S)c1C=Nc1cccc([N+](=O)[O-])c1	32µM	10µM
COC(=O)[C@@H](NC(=O)N1CCc2nc(-c3ccccc3)c3c(c2C1)CO[C@@H](C)C3)C(C)C	-[11.4 µM]	.
C=C/C(C)=C/[C@]1(C)SC(=O)C(C)=C1O	-	-
CCNC(=S)Nc1ccc(Cl)cc1Cl	-	.
O=C(O)C(Cc1ccccc1)N1C(=O)/C(=C/c2cccc3ccccc23)SC1=S (stereo not given)	-	20µM
O=C(Nc1ccc(N2CCCC2)cc1)C(Cl)c1ccccc1 (stereo not given)	-	13µM
S=C(NCc1ccco1)Nc1cccc(Cl)c1	-	-
O=C1C=CC(=O)C2=C1C1c3ccccc3C2c2ccccc21	?	2µM
O=C(NC(=S)Nc1ccc(S(=O)(=O)NC2CCCCC2)cc1)c1cccs1	5µM	.
Cc1cccc2c1N(CCCOc1ccccc1)C(=O)C2=O	-	-
COc1ccc(N2CSC3=C(C#N)C(c4cc(OC)ccc4OC)CC(=O)N3C2)c(OC)c1 (stereo not given)	?	10µM
Cc1ccc(N(CC(=O)N/N=C/c2cc(C)n(-c3ccccc3)c2C)S(C)(=O)=O)c(C)c1	-	-
COc1ccc(-c2cc(C(=O)N/N=C\c3cc(OC)c(OC)c(OC)c3)[nH]n2)cc1	-	.
Cc1cc(O)c(NC(=S)NC(=O)c2ccc(-c3ccc(Cl)cc3)o2)cc1C	?	13µM
Cc1ccc(N2C(=O)/C(=C\c3ccco3)SC2=S)cc1	7.9µM	?
CCOc1cccc(CNc2ccc(O)cc2)c1OCc1ccc(Cl)cc1Cl	?	1.6µM
CN1C(=O)c2c(sc3c2CCCC3)NC1c1ccccc1O (stereo not given)	-	?
COc1ccc(C2CC(=O)N3CN(c4ccc(C)c(Cl)c4)CSC3=C2C#N)cc1OC (stereo not given)	?	25µM
S=C(Nc1ccc(Oc2ccccc2)cc1)NC1CCCC1	14µM	.
SMILES	ALOX12 inhib	ALOX15B inhib
S=C(Nc1ccc(Br)cc1)NC1CCCC1	-	.
O=C1CCCC2=C1C(c1ccc3c(c1)OCO3)c1c([nH]n(-c3ccccc3)c1=O)N2 (stereo not given)	-	-
COc1cc(OC)c(C2CC(=O)N3CN(c4ccccc4C)CSC3=C2C#N)cc1OC (stereo not given)	-	?
Cc1ccccc1CNc1ncnc2c1ncn2[C@@H]1O[C@@H](CO)[C@H](O)[C@@H]1O	-	-
O=C1C(=O)N(Cc2ccc(Cl)c(Cl)c2)c2ccccc21	?	7.9µM
Cc1c(Cl)cccc1NC(=S)NCCC(C)C	-	?
CCOc1cccc(CNCCO)c1OCc1ccc(Cl)cc1Cl	-	.
Cc1ccccc1OCCCN1C(=O)C(=O)c2cccc(C)c21	?	25µM
COc1cc([C@@H]2Oc3cc([C@H]4Oc5cc(O)cc(O)c5C(=O)[C@H]4O)ccc3O[C@H]2CO)ccc1O	?	-
Cc1ccc(-c2cc(-c3ccc(C)o3)nc(N)c2C#N)cc1	16µM	?
N=C(N)SCC(=O)O	-[11.4 µM]	-[11.4 µM]
NC(CSS(=O)(=O)O)=N[C@@H]1C[C@H]2CC[C@@H]1C2	-[11.4 µM]	-[11.4 µM]
CN(C)c1ccc(C(=C2C=CC(=[N+](C)C)C=C2)c2c(O)c(S(=O)(=O)O)cc3cc(S(=O)(=O)O)ccc23)cc1	-[11.4 µM]	-[11.4 µM]
O=C1OC(c2ccccc2)c2ccccc21 (stereo not given)	-	.
CCC(=O)CCC(=O)c1ccc2ccccc2c1	-	.
CCCCc1nc2c(c3c1C[C@H](C)OC3)CN(S(=O)(=O)c1c(C)noc1C)CC2	-[11.4 µM]	.
Cc1c2cccc(Sc3ccccc3)c2c2c3c(cccc13)[S+](c1ccccc1)C2 (stereo not given)	-[11.4 µM]	-[11.4 µM]
Cc1scc(-c2n[nH]c(=S)n2C(C)c2ccccc2)c1C (stereo not given)	-	.
[C-]#[N+]/C(C#N)=C\c1cc(C(C)(C)C)c(O)c(C(C)(C)C)c1	-	-
C[C@@H](C(=O)O)c1ccc(C[C@@H]2CCCC2=O)cc1	-	-
O=C(NC1CCN(C(=O)N2c3ccccc3Sc3ccccc32)CC1)c1ccccc1F	?	16µM
Cc1ccc(N2CSC3=C(C#N)C(c4cccs4)CC(=O)N3C2)cc1 (stereo not given)	-	13µM
Cc1ccc(CNC(=O)CCS(=O)(=O)c2ccc(Br)s2)cc1	-	-
Cc1ccc(N2C(N)=C(C#N)C(c3cccs3)C3=C2CC(C)(C)CC3=O)cc1 (stereo not given)	-	-
OC[C@@H]1O[C@@H](n2cnc3c(Nc4ccccc4)ncnc32)[C@@H](O)[C@H]1O	-	-
SMILES	ALOX12 inhib	ALOX15B inhib
COc1ccc(N2CSC3=C(C#N)C(c4cc(OC)c(OC)cc4OC)CC(=O)N3C2)c(OC)c1 (stereo not given)	-	?
CCCCCCc1c(O)c2ccccc2[nH]c1=O	-	-[11.4 µM]
Cn1c(O)c(N=N/C(=N/c2ccccn2)c2ccccn2)c2cc(Br)ccc21	-	.
Cn1cccc1/C=N/n1c(-c2ccccc2)n[nH]c1=S	-	-
O[C@@H]1[C@@H](OCc2ccccc2)OC[C@H](O)[C@@H]1O	-[11.4 µM]	-[11.4 µM]
Cc1ccc(-c2c(C#N)c(N)nc3c2CCCCC3)o1	-	-
CN(C)c1ccc(N/C=C/C(=O)C(C)(C)C)cc1	-	25µM
Nc1ncnc2c1ncn2[C@@H]1CCCO1	-	-
O=C(NCCN1CCCCC1)c1ccc(Cc2nc3ccccc3[nH]2)cc1	-	.
CCOC(=O)c1ccc(N2CSC3=C(C#N)C(c4cccs4)CC(=O)N3C2)cc1 (stereo not given)	-	-
CNC(=S)NCCC(c1ccccc1)c1ccccc1	-	.
CCN(CC)CCCNC(=O)c1ccc(-n2c(=O)c(=O)[nH]c3ccccc32)cc1	-	.
Cc1ccc(NC(=S)NC(=O)c2ccc(-c3ccc(Cl)cc3)o2)c(O)c1	-	.
O=C(O)C(Cc1ccccc1)N1C(=O)/C(=C/c2ccccc2)SC1=S (stereo not given)	-	.
CS(=O)(=O)N1CCN(c2ccc(NC(=O)C(c3ccccc3)c3ccccc3)cc2)CC1	-	.
Oc1ccc(-c2nc(-c3ccc(O)c(O)c3)cs2)cc1	5µM	4µM
OC[C@@H]1O[C@H](O)[C@@H](Cl)[C@H](O)[C@@H]1O	-	-
COC(=O)[C@@H](NC(=O)N1CCc2nc(COc3ccccc3)c3c(c2C1)CO[C@@H](C)C3)C(C)C	-[11.4 µM]	.
CCCCCCCCCCCC1=C(O)C(=O)C=C(O)C1=O	8.9µM	32µM
CN(C)CCN1C(=O)CC[C@]2(C)C1=CC[C@@H]1[C@@H]2CC[C@]2(C)[C@H]1CC[C@]2(C)O	-[11.4 µM]	-[11.4 µM]
c1ccc2c(c1)CCC[C@H]2C1=NCCN1	-	-
CCc1cc(-c2n[nH]c(=S)n2C(C)c2ccccc2)cs1 (stereo not given)	16µM	-
Cc1ccc(S(=O)(=O)c2c(N)n(/N=C/c3ccco3)c3nc4ccccc4nc23)cc1C	?	13µM
C=CC1=C2C=C(C3CC3)N(C3CCCCC3)C=C2C(=O)C(C)(OC(=O)c2ccco2)C1=O (stereo not given)	-[11.4 µM]	.
N#Cc1ccc(N=c2ssnc2Cl)cc1	-	.
Cc1ccc(C(=O)c2c(C)oc3c2C(=O)C(=O)c2ccccc2-3)cc1	?	25µM
